These results are taken from PubChem BioAssay.

Assay [1] concerns Human papillomavirus type 1a protein E7 (residues 44-93). The assay can be described thus: HPV1a E7 fragment binders on microarrays, primary screen, biochemical, small-molecule microarray, residues 44-93, 635 nm fluorescence (AID 1108).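 Note: E7 fragment applied at 1 µg/mL in TBST for 1 h at 4 C; score combines spot fluorescence with its signal to noise ratio.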 The note with it: small-molecule microarray binding, fluorescence 635 nm; higher = more signal.
Assay [2] can be described thus: modulators of HCV replicon luciferase signal, primary screen, HCV replication inhibitor project, Huh7 cells, luciferase reporter (AID 1109).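 Note: huh7 hepatoma cells harbouring a luciferase neomycin HCV replicon reporter; luciferase luminescence as measure of HCV replicon replication; test concentration not given here.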 As to conditions: 48 h, higher = more signal.
The target of assay [3] is Left-right determination factor 2 (Homo sapiens) (UniProt O00292). Nature of the assay: LEFTY2 binders on small-molecule microarrays, primary screen, biochemical, small-molecule microarray, 635 nm fluorescence scan (AID 1110). As to conditions: LEFTY2 binding, higher = more signal.
Sequence of Left-right determination factor 2 (Homo sapiens) (O00292 whole entry, looked up): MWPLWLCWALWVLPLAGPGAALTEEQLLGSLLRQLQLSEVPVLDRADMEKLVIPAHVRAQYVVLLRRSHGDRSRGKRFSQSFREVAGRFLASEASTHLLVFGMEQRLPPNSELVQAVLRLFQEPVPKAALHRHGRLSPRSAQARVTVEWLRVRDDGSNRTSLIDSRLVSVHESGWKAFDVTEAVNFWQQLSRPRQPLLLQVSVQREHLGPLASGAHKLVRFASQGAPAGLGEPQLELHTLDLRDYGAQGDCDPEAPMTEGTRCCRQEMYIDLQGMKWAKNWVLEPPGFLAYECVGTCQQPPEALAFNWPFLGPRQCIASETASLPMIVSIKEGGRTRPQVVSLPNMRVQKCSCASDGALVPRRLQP
In assay [4] the target is Calmodulin-1 (Homo sapiens) (UniProt P0DP23). Nature of the assay: CALM1 binders on microarrays, EGTA buffer, profiling panel, biochemical, small-molecule microarray, Cy5-labelled CALM1 (AID 1111).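 Note: labelled calmodulin applied in Tris saline Tween buffer holding calcium plus EGTA and DTT.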 As to conditions: Cy5-CALM1 binding fluorescence, higher = more signal.
Assay [5] has the same target. The assay can be described thus: calcium-bound CALM1 binders on microarrays, profiling panel, artefact control for SMM control-protein annotation, biochemical, small-molecule microarray, Cy5-labelled CALM1, plus calcium (AID 1112).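 Note: score merges spot fluorescence with signal to noise from triplicate slides.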 As to conditions: Cy5-CALM1 binding fluorescence, higher = more signal.
Assay [6] can be described thus: small-molecule microarray binders of probe aWnt5a, primary screen, biochemical, biotinylated probe, 635/667 nm fluorescence (AID 1113).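 Note: score merges 667 nm fluorescence intensity with signal-to-noise per printed feature.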 As to conditions: higher = more signal.
Assay [7] in a line: small-molecule microarray binders of probe aShh, primary screen, biochemical, biotinylated probe, 635/667 nm fluorescence (AID 1114).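 Note: probe is biotin-labelled aShh protein from a stem cell growth factor screen; measures binding of labelled protein to compounds printed on the slide; score merges feature fluorescence at 667 nm with signal-to-noise.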 As to conditions: higher = more signal.
The nature of assay [8]: small-molecule microarray binders of probe aNog, primary screen, biochemical, biotinylated probe, 635/667 nm fluorescence (AID 1115).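 Note: probe is biotinylated aNog protein used at 0.15 µg/mL for 1 h at 4 C; z-score combines 667 nm fluorescence of each spot with its signal to noise.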 As to conditions: higher = more signal.
Assay [9] deals with Torsin-1A-interacting protein 1 (Homo sapiens) (UniProt Q5JTV8). Nature of the assay: LAP1 binders from COS7 cell lysate, primary screen, small-molecule microarray, 635/667 nm fluorescence (AID 1116). The note with it: COS7-hLAP1 lysate binding, 635 nm fluorescence, higher = more signal.
Sequence of Torsin-1A-interacting protein 1 (Homo sapiens) (Q5JTV8 whole entry, looked up): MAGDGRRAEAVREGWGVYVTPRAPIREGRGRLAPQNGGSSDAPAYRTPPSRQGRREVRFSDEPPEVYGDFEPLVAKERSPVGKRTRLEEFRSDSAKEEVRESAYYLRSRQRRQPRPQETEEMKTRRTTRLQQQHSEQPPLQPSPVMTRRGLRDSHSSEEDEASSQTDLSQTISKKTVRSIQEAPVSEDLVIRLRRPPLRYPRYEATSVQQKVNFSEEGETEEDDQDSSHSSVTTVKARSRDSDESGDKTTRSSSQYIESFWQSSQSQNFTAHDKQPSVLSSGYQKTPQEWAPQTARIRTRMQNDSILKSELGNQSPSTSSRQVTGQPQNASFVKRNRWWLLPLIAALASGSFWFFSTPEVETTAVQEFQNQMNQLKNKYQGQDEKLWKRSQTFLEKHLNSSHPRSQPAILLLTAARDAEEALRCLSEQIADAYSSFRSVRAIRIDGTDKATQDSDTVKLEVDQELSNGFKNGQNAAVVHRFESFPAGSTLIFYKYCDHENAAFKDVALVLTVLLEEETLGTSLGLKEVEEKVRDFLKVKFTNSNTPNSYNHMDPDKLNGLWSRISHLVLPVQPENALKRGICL
The target of assay [10] is Alpha-bungarotoxin (Bungarus multicinctus) (UniProt P60615). Nature of the assay: alpha-bungarotoxin binders on microarray, profiling panel, artefact control for SMM control protein annotation, biochemical, small-molecule microarray, Alexa647 label, 635/667 nm fluorescence (AID 1117). As to conditions: alpha-BTX-A647 binding fluorescence, higher = more signal.
Sequence of Alpha-bungarotoxin (Bungarus multicinctus) (P60615 whole entry, looked up): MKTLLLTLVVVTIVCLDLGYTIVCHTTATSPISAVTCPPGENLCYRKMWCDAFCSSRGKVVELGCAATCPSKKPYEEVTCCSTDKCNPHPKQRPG

As for `C=C(/C(=C/C[C@H](OC(C)=O)c1ccccc1OCCO)c1cnc2ccccc2c1)C(C)C`, the composite z-score in assay [1] is 0.101; in [3], -0.0274; in assay [4] it was 0.361; in assay [5], -0.378; in assay [6], -0.034; in assay [7] it was 0.184. Further, the composite z-score is -0.036 in [8], 0.327 in assay [9] and 1.19 in [10]. In addition, the z-score in assay [2] was -2.42.

Consider `O=C1[C@@]23C=C(Br)[C@H](C[C@@H]2CCOC3)[C@@]12CO2`, for which the composite z-score in assay [1] is 0.364; in assay [3], 0.459; in assay [4], -0.206; in assay [5], -0.657; in [6], -0.0585; in assay [7], 0.151. Further, the composite z-score was -0.303 in assay [8], 1.53 in [9] and 0.331 in assay [10]. In addition, the z-score in [2] was -2.17.

Consider `O=C(NCCO)C1=C[C@H](Oc2ccccc2I)[C@@H](O)[C@H](N(Cc2ccco2)C(=O)Cc2ccccc2)C1`, for which the composite z-score in assay [1] is -0.0509; in assay [3] it was 0.51; in [4], -0.0916; in [5], -0.671; in [6], 0.0057; in [7], -0.209. For the same molecule, the results for the composite z-score in assay [8], in [9] and in [10] were 0.0129, 0.591 and -0.0333, respectively. This molecule gave a z-score in [2] of 0.807.

`C=CCOC(=O)[C@H]1[C@@H]2C(=O)O[C@@H](c3ccccc3)[C@@H](c3ccccc3)N2[C@@H](c2ccc(OCCOC(=O)[C@H]3C[C@H]4C(=O)N[C@@H](CCCCN(C)C)C(=O)N4[C@H]3c3ccc(O)cc3)cc2)[C@]12C(=O)Nc1ccc(I)cc12`: the composite z-score is 1.4 in assay [1]; 1.21 in assay [3]; 0.536 in [4]; -0.62 in [5]; 0.114 in assay [6]; 0.275 in [7]. Further, the composite z-score in [8] was 1.14; in [9], 1.64; in [10] it was 0.864. The molecule further returned a z-score in assay [2] of -0.151.

As for `CCCC[C@@H]1C[C@H]1[C@@H](NC(=O)C(C)(C)C)c1ccc(C(F)(F)F)cc1`, the composite z-score was 0.946 in assay [1]; -1.61 in assay [3]; 1.18 in [4]; 1.3 in assay [5]; -0.203 in assay [6]; 0.102 in assay [7]. Besides, the composite z-score in assay [8] is 1.52; in assay [9] it was 0.473; in [10], -0.0729. In assay [2], this molecule displayed a z-score of -1.71.

Consider `CC[C@@H]1C=C(C(=O)O)[C@H](c2ccc(Br)cc2)N1S(=O)(=O)c1ccc(C)cc1`, for which the composite z-score was 0.618 in assay [1]; -0.124 in [3]; 1.17 in assay [4]; 0.244 in [5]; -0.154 in [6]; -0.0769 in assay [7]. Further, the composite z-score in assay [8] is 0.581; in [9], 0.532; in assay [10], 0.535. The same molecule yielded a z-score in assay [2] of -0.832.

With `O=C(CS)NCCCCCCNC(=O)[C@@H]1C[C@@H]2C(=O)N[C@@H](Cc3ccccc3)C(=O)N2[C@@H]1c1cccc(OCCO)c1`, the composite z-score in assay [1] stood at 1.39; in assay [3], 0.934; in assay [4] it was 0.309; in assay [5], 0.414; in [6] it was 0.0102; in [7], 0.265. Further, the composite z-score was 0.0637 in assay [8], 0.585 in [9] and 1.2 in [10]. In [2], the z-score is -0.698.

Turning to `[N-]=[N+]=Nc1ccccc1[C@@H]1OC(c2ccc(OCCCO)cc2)=N[C@]1(CCS(=O)(=O)c1ccccc1)C(N)=O`, the composite z-score is 1.38 in assay [1]; -0.109 in [3]; 0.925 in assay [4]; 0.629 in [5]; 0.29 in [6]; 0.57 in assay [7]. Also, the composite z-score in assay [8] was found to be 1.51; in assay [9], 1.81; in assay [10], 0.992. The molecule further returned a z-score in [2] of 0.272.

Regarding `C=C(COC)/C(=C/C[C@H](OC(C)=O)c1ccc(CO)o1)c1cc(C(=O)OC)ccc1OC`, the composite z-score was 0.487 in [1]; -0.151 in assay [3]; -0.0624 in [4]; 0.204 in [5]; -0.0107 in assay [6]; -0.105 in assay [7]. Moreover, the composite z-score in [8] is -0.0489; in assay [9], 0.0742; in assay [10], -0.136. In assay [2], this molecule showed a z-score of -0.246.

As for `Cc1ccc([C@@H]2C[C@@H](Sc3ccccc3)[C@H](C(=O)O)CN2S(=O)(=O)c2ccc(C)cc2)cc1`, the composite z-score in assay [1] was 1.47; in assay [3], 0.0973; in assay [4] it was 1.66; in [5] it was 0.481; in assay [6], 0.0219; in assay [7], 0.408. Further, the values for the composite z-score in assay [8], in assay [9] and in [10] were 1.55, 1.17 and 1.69, respectively. In assay [2], this molecule displayed a z-score of -0.733.

Turning to `Cc1ccc(S[C@]2(C(=O)O)CC(=O)N(C(C)C)[C@@H]2c2ccc(CO)cc2I)cc1`, the composite z-score in [1] is 0.506; in assay [3], -0.195; in [4], 1.75; in assay [5], 0.845; in assay [6], 0.0611; in assay [7], 0.111. In addition, the values for the composite z-score in assay [8], in assay [9] and in assay [10] were 1.65, 0.836 and 1.18, respectively. In assay [2], the z-score was -1.31.

As for `CC(C)C(CO)N1C(=O)[C@@H]2C3C(=O)OCCC/C=C\[C@H]3OC23C=CCN(CCN2CCOCC2)C(=O)[C@@H]13` (stereo not given in full), the composite z-score was -0.729 in assay [1]; 0.0228 in assay [3]; -0.799 in assay [4]; -0.386 in [5]; -0.0529 in assay [6]; -0.209 in assay [7]. Further, the values for the composite z-score in [8], in assay [9] and in [10] were -0.238, 1.38 and -1.6, respectively. This molecule returned a z-score in [2] of 0.0618.

As to `COc1ccc(CCNC(=O)[C@@H]2c3ccccc3C(=O)N(Cc3ccccc3Cl)[C@H]2c2ccc(CO)cc2)cc1`, the composite z-score was 1.07 in assay [1]; 0.147 in assay [3]; -0.0739 in [4]; -0.0544 in assay [5]; -0.152 in assay [6]; 0.0611 in [7]. Moreover, the composite z-score was 0.395 in assay [8], 0.412 in [9] and -0.473 in assay [10]. The same molecule returned a z-score in assay [2] of -1.37.

Regarding `CN1C(=O)C2C=CC(C(O)c3ccc([N+](=O)[O-])cc3)N(N3CCCCC3)C2C1=O` (stereo not given), the composite z-score came to 1.33 in assay [1]; 0.169 in [3]; 1.42 in assay [4]; 0.0877 in assay [5]; 0.0913 in assay [6]; 0.108 in assay [7]. The composite z-score in assay [8] was 1.59; in assay [9], -0.0204; in assay [10], 1.08. The molecule further came in with a z-score in assay [2] of 0.702.

Turning to `C=CCNC(=O)[C@@H]1[C@H]2C(=O)O[C@H](c3ccccc3)[C@H](c3ccccc3)N2[C@H](c2ccccc2OCCO)[C@@]12C(=O)N(C(=O)OCCOC)c1ccccc12`, the composite z-score is 1.43 in [1]; 0.877 in assay [3]; 0.926 in assay [4]; -0.464 in assay [5]; 0.132 in assay [6]; 0.126 in [7]. Moreover, the values for the composite z-score in assay [8], in assay [9] and in assay [10] were -0.331, 0.784 and 1.25, respectively. In assay [2], this molecule yielded a z-score of -2.64.

On to `CCCC=C(CCC)[C@@H](NC(=O)c1cccs1)c1ccc(C(F)(F)F)cc1`, for which the composite z-score in [1] was determined as 1.17; in assay [3] it was 1.16; in assay [4], 1.48; in assay [5], 0.522; in assay [6], 0.0546; in assay [7], 0.336. The composite z-score was 1.15 in [8], 1.27 in assay [9] and 0.734 in assay [10]. Also, the z-score in assay [2] was -0.668.

For the molecule `CCOC(=O)C[C@H]1[C@H](OC(=O)c2ccc(C(=O)c3ccccc3)cc2)[C@@H](NC(=O)c2ccc3ccccc3n2)c2cc(OCCCO)ccc2N1C(=O)c1ccccc1`, the composite z-score in [1] is 0.997; in assay [3], -0.538; in assay [4] it was 1.47; in assay [5] it was 0.202; in [6], 0.0079; in assay [7] it was 0.308. Further, the results for the composite z-score in assay [8], in assay [9] and in assay [10] were 0.217, 0.164 and 1.05, respectively. This molecule yielded a z-score in assay [2] of -1.63.

Consider `C=C(COC)/C(=C/C[C@@H](OC(C)=O)c1ccc(OCCO)cc1)c1cnc2ccccc2c1`, for which the composite z-score in assay [1] is 0.487; in [3], 0.989; in assay [4], 0.263; in [5] it was -0.731; in assay [6], -0.0761; in assay [7] it was 0.0557. Moreover, the composite z-score in assay [8] is -0.1; in assay [9], 0.174; in assay [10], 1.63. Further, the z-score in assay [2] was -1.19.
